# Source: PubChem (National Center for Advancing Translational Sciences (NCATS))
# PLK1 PBD inh: qHTS for Inhibitors of PLK1-PDB (polo-like kinase 1 - polo-box domain): Primary Screen | 360,000 tested, 2.8% active | Potency, µM, without a hit: max response, negative = inhibition, most hits filed as inhibitors | Serine/threonine-protein kinase PLK1 (Homo sapiens), P53350 | AID 720504, 2013 | Plk1 PBD binding of FITC phosphopeptide, fluorescence polarization; note: series mostly up to about 57 µM; % is set by controls: 0 for no effect and ±100 for the full control effect; nearly all actives have a fitted effect of over 65% in size
# BAZ2B inh: qHTS Assay for Inhibitors of BAZ2B. Bromodomain adjacent to zinc finger domain protein 2B (Homo sapiens), Q9UIF8. AlphaScreen BAZ2B-H3K14Ac peptide displacement. Potency, µM (doses to about 114 µM), for the others: at the top dose activity change, negative = inhibition, actives largely listed as inhibitors. 360,000 tested, 4.4% active; note: % is set by controls: 0 for no effect and ±100 for the full control effect; nearly all actives have a fitted effect of over 60% in size
#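 Compounds, titrated to a top concentration of 110 uM, were incubated 30 min at room temperature with preformed BAZ2B/acetyl-K14 H3 peptide complex (50 nM each). Proximity signal was measured by AlphaScreen after 20 min with beads.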
# HP1b chromo inh: HTS for Inhibitors of HP1-beta Chromodomain Interactions with Methylated Histone Tails; AlphaScreen HP1-beta / biotin-H3K9me3 peptide binding; Potency, µM (titrated, usually from 114 µM), for the others: at the top dose activity change, negative = inhibition, actives largely listed as inhibitors; Chromobox protein homolog 1 (Homo sapiens), P83916; 390,000 tested, 0.56% active; AID 540317, 2011; note: nearly all actives have a fitted effect of over 70% in size
# Target sequence (P83916 whole entry, looked up): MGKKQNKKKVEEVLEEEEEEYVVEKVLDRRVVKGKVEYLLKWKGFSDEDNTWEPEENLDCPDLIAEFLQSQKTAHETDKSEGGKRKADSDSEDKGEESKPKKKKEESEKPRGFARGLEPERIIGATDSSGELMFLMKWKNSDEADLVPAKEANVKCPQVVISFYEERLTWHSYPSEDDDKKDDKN
#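 HP1-beta protein (50 nM final) preincubated 30 min at room temperature with biotinylated H3(1-18)K9me3 peptide (50 nM) in PBS pH 7.4, 0.01% Tween-20, then compound added for 30 min. AlphaScreen streptavidin donor/nickel chelate acceptor beads (10 ug/mL final), 30 min dark, luminescence read.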
# JMJD2A Tudor inh: qHTS Assay for Inhibitors of JMJD2A-Tudor Domain. Potency, µM (doses to about 114 µM), without a hit: top-dose activity change, negative = inhibition, usual class: inhibitors. 390,000 tested, 4.4% active. Lysine-specific demethylase 4A (Homo sapiens), O75164. AlphaScreen JMJD2A-Tudor / H3K4me3 peptide binding; note: % is set by controls: 0 for no effect and ±100 for the full control effect; nearly all actives have a fitted effect of over 50% in size
# L3MBTL1 inh: qHTS Assay for the Inhibitors of L3MBTL1; Lethal(3)malignant brain tumor-like protein 1 (Homo sapiens), Q9Y468; AlphaScreen L3MBTL1–H3K9me1 peptide binding; Potency, µM (series often up to 57.1 µM), without a hit: at the highest dose activity, negative = inhibition, actives largely listed as inhibitors; 230,000 tested, 0.66% active; note: % is set by controls: 0 for no effect and ±100 for the full control effect; nearly all actives have a fitted effect of over 60% in size
#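 AlphaScreen assay: L3MBTL1 (50 nM final) was preincubated 30 min at room temperature with biotinylated H3(1-15)K9me1 peptide (75 nM final), then 30 min with library compounds; streptavidin donor and nickel chelate acceptor beads (10 ug/mL final) added, 30 min dark.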
# VDR inhibitor: Inhibitors of the vitamin D receptor (VDR): qHTS; Vitamin D3 receptor (Homo sapiens), P11473; 400,000 tested, 0.93% active; Potency, µM, for inactives: max response, negative = inhibition, usual class: inhibitors; VDR-SRC2-3 peptide fluorescence polarization, 2 h; note: % is set by controls: 0 for no effect and ±100 for the full control effect
#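 VDR–SRC2-3 interaction, FP format. Cmpds 23 nl via pintool, brief spin, 2 h ambient incubation.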
# Starred values were filed as active, the others as inactive; u = inconclusive; x = no result shown; [ ] = another dose, or the depositor's remark. In the library only some 6.9% were active in any assay of this set; here they are far more common. Calls come from the whole dose curve; as a rule, active = well fitted curve in the direction sought with a large enough effect; inconclusive = small, poorly fitted or top-dose-only effect, or another doubt; inactive = no such curve, though single readings can be large; an effect the other way counts as inactive or inconclusive. Potency is the fitted concentration of half-maximal effect.
SMILES,PLK1 PBD inh,BAZ2B inh,HP1b chromo inh,JMJD2A Tudor inh,L3MBTL1 inh,VDR inhibitor
C=C(C)Cn1c2ccc(NC(=O)CCc3cccc(Cl)c3)cc2c(=O)n1C,-1.7%,x,x,x,x,x
Cc1cccc(-n2c(=O)c3c(c4cc(C)ccc4n3C)n(Cc3ccccc3F)c2=O)c1,x,-13.7%,42.9%,-11.0%,x,4.4%
Cc1oc2ncn(CC(C)C)c(=O)c2c1C(=O)N1CCN(c2cccc(C(F)(F)F)c2)CC1,x,4.2%[57.1 µM],22.5%,-12.6%,x,1.6%
CN(Cc1ccco1)c1ncncc1-c1cccnc1,x,x,x,x,x,44.7µM*
CN1CCN(S(=O)(=O)c2ccc(NC(=S)NC(=O)c3ccc(Cl)cc3)cc2)CC1,18.9µM*,7.5%,u,u,1.5%,-16.0%
COc1ccc(CN2CCN(c3ccc(F)cc3)CC2)c(OC)c1OC,-7.8%,-34.1%,0.5%,-30.6%,-7.6%,2.6%
Cc1[nH]nc2c1C(=O)CC(C)(C)C2,-12.7%,-11.6%,20.8%,-1.6%,6.6%,-3.2%
CCOC(=O)Cn1c(=O)oc2cc(S(=O)(=O)N3CCC(C(=O)OCC)CC3)ccc21,x,-4.7%,38.1%,-1.3%,x,-11.1%
COc1ccc(-c2ccc(OC)c([C@H]3[C@H]4C=CC[C@@H](C)[C@@H]4C(=O)N3Cc3ccccc3)c2)cc1C,-11.2%,-11.5%,38.4%,-12.0%,x,-17.6%
CCOC(=O)/C=C/[C@H]1CCc2cccc(Cl)c2O1,21.2µM*,156.1%,83.4%,29.3%,43.6%,-25.3%
CCN1CCN(Cc2ccc(NC(=O)c3cc(NC(=O)C(=O)c4c[nH]c5ccccc45)cc(OC)c3)cc2C(F)(F)F)CC1,-8.4%,39.8µM*,u,35.5µM*,x,48.5%
Cc1ccc2nc(-c3cccs3)c(Nc3c(C)cccc3C)n2c1,x,-25.5%,37.5%,-24.9%,x,-3.5%
CCOc1ccc(N(C(=O)c2ccc(OC)cc2)S(=O)(=O)c2ccc3c(c2)n(C)c(=O)n3C)cc1,x,u,5.3%,u,x,3.5%
CCC(=O)N1CCc2cc(Br)cc(S(=O)(=O)NCCc3ccc(C)cc3)c21,x,3.9%,20.7%,-11.5%,x,7.9%
CN(C)c1ccc(C(CNC(=O)c2ccc(-c3ccccc3)cc2)N2CCOCC2)cc1 (stereo not drawn),x,35.5µM*,x,x,-9.5%,x
CC(=O)Nc1sc(N/N=C/c2ccc(C)cc2)nc1-c1ccc(C)cc1,-7.9%,u,u,44.7µM*,-26.0%,u
Cc1cccc(OCCCC(=O)NNC(=O)CCN2CCN(c3ccccc3)CC2)c1,-3.0%,4.6%,18.2%,-20.0%,3.5%,-10.5%
O=C(CN1CCCC1)Nc1ccc2c(c1)CCC2,-6.8%,50.1µM*,-4.4%,3.16µM*,-3.2%,-3.0%
Cc1cc(Cl)ccc1-n1c(-c2cccnc2)n[nH]c1=S,-11.9%,4.0%,44.3%,28.2µM*,-16.7%,1.6%
Cc1cc(C)n(/N=C/c2c[nH]c3ccccc23)c(=O)c1,-18.1%,15.0%,19.2%,-16.7%,-2.7%,-8.7%
CSc1ccccc1C(=O)NCc1ccccc1C,-15.8%,0.5%,9.4%,-2.1%,1.5%,13.9%
COC(=O)CCCSc1nccn1-c1ccccc1,-9.3%,u,27.3%,-18.5%,-3.7%,-20.1%
Cc1ccc(NCc2nnc(SCC(N)=O)n2CC2CCCO2)c(C)c1 (stereo not drawn),29.9µM*,4.8%,-21.8%,-34.4%[57.1 µM],5.0%,-12.2%
